The values that follow come from PubChem BioAssay.

Results filed as inconclusive are left out. Active and inactive are the calls of the source. Unless noted, how the calls were made is not given here.

Test [1] can be described thus: compounds altering viability of human ES cells (AID 493140).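 Further: cells exposed to compounds for four days before counting.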 To be noted: human embryonic stem cell survival screen; stronger effect = higher value.
Test [2] has as its target Mitogen-activated protein kinase 7 (Homo sapiens) (UniProt Q13164). The experiment in a line: Gal4-ERK5 driven luciferase induction – cell-based, HTS, primary screen (AID 1508626;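 active means luciferase signal above three times the same-plate solvent-only control wells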;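 further: luciferase driven by Gal4-ERK5 fusion binding five Gal4 sites before minimal TATA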). To be noted: HeLa Gal4-ERK5 transactivation, 18 h, at 5 µM, stronger effect = higher value.
Test [3] can be described thus: compounds altering circadian rhythm period length – cell-based, LOPAC library, luminescence reporter (AID 2774).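 Further: values are relative to mean of DMSO wells on each plate.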 To be noted: circadian reporter cells, at 7 µM, actives lie on both sides.
For test [4], the system named is Hepatitis C virus NS3 helicase. The experiment in a line: blockers of NS3h binding to ssDNA – biochemical, fluorescence polarization, LOPAC1280 library, primary screen (AID 687035; in the data active means inhibition above about 37%). To be noted: Purified HCV NS3 helicase, Cy5-dT15 ssDNA binding fluorescence polarization; stronger effect = higher value; concentration not given here.
Test [5] can be described thus: compounds altering Cy5-DNA-NS3h complex signal – biochemical, LOPAC1280, artefact control for HCV NS3 helicase inhibitor project (AID 687037). To be noted: Cy5-DNA-NS3h complex fluorescence interference counterscreen.
The nature of test [6]: viability loss in pontine glioma line – cell-based, JHH-DIPG-1, MIPE4.0, CellTiter-Glo, qHTS, dose response (AID 1347062; cut-off not given, nearly all actives have AC50 up to about 27 µM;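 on AC50: cells exposed to compound for two days before readout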). To be noted: JHH-DIPG-1 viability, CellTiter-Glo ATP luminescence. On the technique in general: Cellular ATP, detected with luciferase, serves as a proxy for viable cell number.
Test [7] can be described thus: viability loss in pontine glioma line – cell-based, SU-DIPG-IV, MIPE4.0, CellTiter-Glo, qHTS, dose response (AID 1347063; cut-off not given, nearly all actives have AC50 up to about 30 µM;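 further: compound exposure lasted 48 hours before the viability readout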). To be noted: CellTiter-Glo ATP luminescence.
Test [8] in a line: viability loss in pontine glioma line – cell-based, SU-DIPG-XIII, MIPE5.0, CellTiter-Glo, qHTS, dose response (AID 1347064; cut-off not given, nearly all actives have AC50 up to about 23 µM;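 on AC50: cells exposed to compound for 48 hours before the viability read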). To be noted: CellTiter-Glo ATP luminescence.
The nature of test [9]: viability loss in pontine glioma line – cell-based, SU-DIPG-XXV, MIPE5.0, CellTiter-Glo, qHTS, dose response (AID 1347065; cut-off not given, nearly all actives have AC50 up to about 26 µM;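 further: cells exposed to compound for 48 hours before ATP readout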). To be noted: CellTiter-Glo ATP luminescence.
Test [10] is described as follows: JHH-DIPG-1 glioma cell viability, MIPE5.0 library, CellTiter-Glo luminescence, qHTS (AID 1347067; cut-off not given, nearly all actives have AC50 up to about 26 µM;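 further: cells exposed to compound for 48 hours before readout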). To be noted: JHH-DIPG-1 glioma viability, CellTiter-Glo ATP luminescence.
Test [11] can be described thus: compounds altering HSF1 focus formation in cells – imaging, Selleck Cancer Library (AID 1347162; in the data active means plate-normalised HSF1 focus index below about 0.46). To be noted: human cells, HSF1 nuclear foci imaging, at 10 µM; SSMD: measured here: HSF1 foci SSMD mean; cell count: measured here: cell number; plate-normalised HSF1 focus index: stronger effect = lower value.
A short description of test [12]: blockers of cellular phospholipid synthesis – cell-based, LOPAC library, screen 4, primary screen (AID 1347384). To be noted: animal cells, phospholipid biosynthesis inhibition screen; at 10 µM.

Chain of Mitogen-activated protein kinase 7 (Homo sapiens) (Q13164 whole entry, looked up, the tested form may be a part): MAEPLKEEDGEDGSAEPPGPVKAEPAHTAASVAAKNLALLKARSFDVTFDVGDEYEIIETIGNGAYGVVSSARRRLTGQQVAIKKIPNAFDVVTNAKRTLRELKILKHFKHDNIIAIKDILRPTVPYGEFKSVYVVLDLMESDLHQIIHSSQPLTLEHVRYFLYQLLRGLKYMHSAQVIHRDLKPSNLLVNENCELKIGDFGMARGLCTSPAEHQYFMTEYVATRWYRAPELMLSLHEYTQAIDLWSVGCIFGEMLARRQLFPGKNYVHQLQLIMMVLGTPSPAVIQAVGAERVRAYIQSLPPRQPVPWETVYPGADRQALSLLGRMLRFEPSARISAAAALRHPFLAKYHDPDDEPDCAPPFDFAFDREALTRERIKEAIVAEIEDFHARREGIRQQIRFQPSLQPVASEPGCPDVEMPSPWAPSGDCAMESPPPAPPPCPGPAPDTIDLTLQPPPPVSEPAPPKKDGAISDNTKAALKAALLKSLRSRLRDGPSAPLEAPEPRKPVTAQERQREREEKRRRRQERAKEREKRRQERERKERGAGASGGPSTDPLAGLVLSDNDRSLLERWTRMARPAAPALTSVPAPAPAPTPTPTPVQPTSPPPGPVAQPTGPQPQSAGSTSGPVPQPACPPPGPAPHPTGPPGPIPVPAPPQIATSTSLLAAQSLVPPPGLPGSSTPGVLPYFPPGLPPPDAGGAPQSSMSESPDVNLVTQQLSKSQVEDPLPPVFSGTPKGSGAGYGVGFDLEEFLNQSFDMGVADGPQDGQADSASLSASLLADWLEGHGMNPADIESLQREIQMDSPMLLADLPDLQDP

Take `C[C@@]12C(=O)OC(=O)[C@]1(C)C1CCC2O1`: in [1], the survival was 0.417 (inactive).

Consider `O=C(OOC(=O)c1ccccc1)c1ccccc1`, for which the luciferase signal in test [2] is 104 AU (inactive).

The term inhibition denotes the change of the read-out against control, counted positive when it falls. In general, AC50 refers to the concentration giving half of the maximal activity seen. For the compound `CC1=C(/C=C/C(C)=C/C=C/C(C)=C/C(=O)Nc2ccc(O)cc2)C(C)(C)CCC1`, in test [3], the period change is -0.145 h (inactive). Besides, the survival in test [1] was 116 (inactive). Further, the inhibition in [4] is -3% (inactive). Also, in test [5], the fluorescence ratio (interference) was 1 (inactive). In addition, the AC50 in test [6] was 2.7 µM (active); in test [7], 4.81 µM (active); in test [8], 16.6 µM (active); in [9], 14.8 µM (active); in test [10] it was 20.9 µM (active). Also, the SSMD in [11] is -4.16. In test [11], this compound registered a cell count of 7280. Moreover, in test [11], the plate-normalised HSF1 focus index is 0.851 (inactive). Further, in test [12], the call was active.

`CC(O)(P(=O)(O)O)P(=O)(O)O`: the survival in test [1] was 4.67 (inactive). For the same compound, the luciferase signal in [2] is 48 AU (inactive).

Take `CCCCCCCCCCOc1cc2c(=O)c(C(=O)OCC)c[nH]c2cc1OCC`: the luciferase signal in test [2] was 44 AU (inactive).

Turning to `NC(=O)CCCCC1CCSS1` (centres undefined), the luciferase signal in test [2] is 44 AU (inactive).

Consider `CCOCC(O)COc1ccc(NC(=O)CC[S+](C)C)cc1` (centres undefined), for which the outcome in test [6], in [7], in [8], in test [9] and in test [10] was inactive.

As to `CN(C)C/C=C(/c1ccc(Br)cc1)c1cccnc1`, the period change in [3] is -0.15 h (inactive). For the same compound, the survival in [1] was 24.8 (inactive). In [4], the inhibition was 1% (inactive). Further, the fluorescence ratio (interference) in test [5] is 1 (inactive). In addition, in [12], the result was inactive.

`CCN1CCC[C@H]1CNC(=O)c1c(OC)ccc(Br)c1OC`: the survival in test [1] was 12.3 (inactive).

As for `Cc1ccc2c(c1)c1c3n2CCNC3CCC1` (centres undefined), in [1], the survival was 11.2 (inactive).

On to `CC[C@]1(O)C[C@H]2CN(CCc3c([nH]c4ccccc34)[C@@](C(=O)OC)(c3cc4c(cc3OC)N(C=O)[C@H]3[C@@](O)(C(=O)OC)[C@H](OC(C)=O)[C@]5(CC)C=CCN6CC[C@]43[C@@H]65)C2)C1`, for which the AC50 in [6] is 0.00526 µM (active); in test [8], 0.332 µM (active); in test [9], 0.0295 µM (active); in test [10] it was 0.0295 µM (active). The luciferase signal in [2] was 72 AU (inactive).

As for `Cc1cc(C)c(/C=C2\C(=O)Nc3ccccc32)[nH]1`, the period change in [3] is 0.375 h (inactive). Further, the inhibition in test [4] was 6% (inactive). Moreover, the fluorescence ratio (interference) in test [5] was 1 (inactive). Besides, the result in [8], in [10] and in [12] was inactive.

Regarding `CC1(CN2CCC(n3c(=O)[nH]c4ccccc43)CC2)OCc2ccccc2-n2cccc21` (centres undefined), the compound was called inactive in test [6]. The call in test [7] was inactive. In addition, in test [11], the SSMD was 2.84, the cell count amounted to 7080 and the plate-normalised HSF1 focus index was 1.16 (inactive).

As for `COc1ccc2c(c1OC)C(=O)O[C@@H]2[C@H]1c2c(cc3c(c2OC)OCO3)CCN1C`, the period change in test [3] was -0.03 h (inactive). Also, in test [1], the survival was 2.92 (inactive). Also, the inhibition in [4] is -2% (inactive). For the same compound, the fluorescence ratio (interference) in test [5] was 1 (inactive). Moreover, the compound was classed as inactive in test [12]. The luciferase signal in test [2] is 44 AU (inactive).

Take `CCn1ccnc1CC1COc2ccccc2O1` (centres undefined): the period change in test [3] was 0.33 h (inactive). Moreover, the inhibition in test [4] was -4% (inactive). Also, in [5], the fluorescence ratio (interference) was 1 (inactive). Also, the outcome in test [12] was inactive.

Consider `c1cc(CN2CCCCC2)cc(OCCCNc2nc3ccccc3s2)c1`, for which the period change in [3] is -0.085 h (inactive). For the same compound, in test [4], the inhibition was -2% (inactive). Besides, the fluorescence ratio (interference) in [5] was 1 (inactive). Further, the result in test [12] was inactive.

Take `FC(F)(F)c1ccccc1-n1ccnc1`: the period change in [3] is -0.115 h (inactive). Besides, the inhibition in test [4] was 0% (inactive). The fluorescence ratio (interference) in [5] was 1 (inactive). Besides, the compound was classed as inactive in test [12].

In the case of `CC[N+](CC)(CC)CCOc1ccc(/C=C/c2ccccc2)cc1`, the inhibition in [4] is -3% (inactive). Also, the fluorescence ratio (interference) in test [5] was 1 (inactive). The compound was called inactive in [12].

Turning to `CC(C)C(=O)c1c(C(C)C)nn2ccccc12`, the period change in [3] is -0.095 h (inactive). In addition, the inhibition in test [4] was -1% (inactive). The fluorescence ratio (interference) in test [5] was 1 (inactive). Further, in test [12], the call was inactive.

Consider `CCOC(=O)c1cnc2c(cnn2CC)c1NN=C(C)C`, for which, in [3], the period change is 0.065 h (inactive). Also, in test [4], the inhibition is -2% (inactive). Moreover, the fluorescence ratio (interference) in test [5] is 1 (inactive). Moreover, in [12], the call was inactive.

`CN(C(=O)c1c(O)c2ccccc2n(C)c1=O)c1ccccc1`: the compound was called inactive in test [10].

Turning to `COC(=O)[C@@H]1CC2=CC(=O)CC[C@]2(C)[C@@]23O[C@@H]2C[C@@]2(C)[C@@H](CC[C@@]24CCC(=O)O4)[C@H]13`, the compound was called inactive in test [8] and in [10].

Regarding `OC(CN1CCC(Cc2ccc(F)cc2)CC1)c1ccc(Cl)cc1` (centres undefined), the inhibition in [4] was -3% (inactive). Moreover, the fluorescence ratio (interference) in test [5] is 1 (inactive). The call in test [7] and in test [12] was inactive.

In the case of `COCC(=O)O[C@]1(CCN(C)CCCc2nc3ccccc3[nH]2)CCc2cc(F)ccc2[C@@H]1C(C)C`, in test [3], the period change was -0.16 h (inactive). In addition, the inhibition in [4] was -2% (inactive). Moreover, the fluorescence ratio (interference) in test [5] was 1 (inactive). Besides, the compound was called inactive in test [12].

With `Cc1ccc(=O)n(-c2ccccc2)c1`, in [3], the period change was -0.085 h (inactive). The inhibition in test [4] was -4% (inactive). Further, the fluorescence ratio (interference) in test [5] is 1 (inactive). Also, in test [12], the outcome was inactive.

`CC#C[C@]1(O)CC[C@H]2[C@@H]3CCC4=CC(=O)CCC4=C3[C@@H](c3ccc(N(C)C)cc3)C[C@@]21C`: the period change in test [3] was 0.39 h (inactive). The survival in test [1] is 27.7 (inactive). Besides, the inhibition in test [4] is -1% (inactive). The fluorescence ratio (interference) in test [5] is 0.9 (inactive). In addition, the concentration at half-maximal activity (AC50) in [6] is 0.235 µM (active); in test [7], 0.418 µM (active); in [9], 29.5 µM (active). Moreover, in [12], the compound was called inactive. Moreover, in test [2], the luciferase signal is 36 AU (inactive).

For `Cn1ccc2cc3c(cc21)CCN3C(=O)Nc1cccnc1`, the period change in [3] was 0.355 h (inactive). The inhibition in test [4] was -3% (inactive). In addition, the fluorescence ratio (interference) in [5] was 0.9 (inactive). The compound was called inactive in test [6], in [7], in test [8], in test [9], in test [10] and in test [12].
